The panel holds about 83,000 compounds, 20% with a hit somewhere; the sample as a whole holds those more often.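 Negative percent growth values reflect cell death: -40 means 40% of the cells present at the start died, and -100 means all died.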 Values without a mark were called inactive. Calls of active or inactive are those of the source. Rule for the calls: active = growth percent below 10; inactive = the rest.
How the values were obtained:
Experiment in all cases: NCI-60 one-dose screen, 48 h (100 = growth as untreated, 0 = no growth, -100 = all killed)
Conditions in all cases: 10 µM unless noted
HCT-15 colon = test system: HCT-15 colon
HT29 colon = test system: HT29 colon
SNB-75 CNS = test system: SNB-75 CNS
SNB-19 CNS = test system: SNB-19 CNS
PC-3 prostate = test system: PC-3 prostate
SK-MEL-5 melanoma = test system: SK-MEL-5 melanoma
UACC-62 melanoma = test system: UACC-62 melanoma
LOX IMVI melanoma = test system: LOX IMVI melanoma
SK-MEL-28 melanoma = test system: SK-MEL-28 melanoma

SMILES: Cc1ccc(C2=Nc3c(N)ncnc3NC(c3ccc4c(c3)OCO4)C2)cc1 (stereo not given)
- growth (HCT-15 colon): 34.6%
- growth (HT29 colon): 14.1%
- growth (SNB-75 CNS): 53.5%
- growth (SNB-19 CNS): 73.2%
- growth (PC-3 prostate): 62.5%
- growth (SK-MEL-5 melanoma): 33.3%
- growth (UACC-62 melanoma): 48.5%
- growth (LOX IMVI melanoma): 59.3%
- growth (SK-MEL-28 melanoma): 58%

SMILES: O=Cc1ccc([N+](=O)[O-])s1
- growth (HCT-15 colon): 48.7%
- growth (HT29 colon): 55.4%
- growth (SNB-75 CNS): 85.8%
- growth (SNB-19 CNS): 91.4%
- growth (PC-3 prostate): 92.6%
- growth (SK-MEL-5 melanoma): 102%
- growth (UACC-62 melanoma): 80.2%
- growth (LOX IMVI melanoma): 85.8%
- growth (SK-MEL-28 melanoma): 99.5%

SMILES: Cc1oc(-c2ccc(Cl)cc2)nc1/C=C/C(=O)c1ccccc1
- growth (HCT-15 colon): 97.5%
- growth (HT29 colon): 107%
- growth (SNB-75 CNS): 93.2%
- growth (SNB-19 CNS): 97.6%
- growth (PC-3 prostate): 93.6%
- growth (SK-MEL-5 melanoma): 99%
- growth (UACC-62 melanoma): 87.5%
- growth (LOX IMVI melanoma): 99.6%
- growth (SK-MEL-28 melanoma): 105%

SMILES: COc1ccc(OC)c(-c2c(C#N)c(-c3cccs3)nc3c2c(-c2ccccc2)nn3-c2ccccc2)c1
- growth (HCT-15 colon): 104%
- growth (HT29 colon): 97.4%
- growth (SNB-75 CNS): 89%
- growth (SNB-19 CNS): 96.6%
- growth (PC-3 prostate): 93.5%
- growth (SK-MEL-5 melanoma): 102%
- growth (UACC-62 melanoma): 90.2%
- growth (LOX IMVI melanoma): 104%
- growth (SK-MEL-28 melanoma): 107%

SMILES: O=C(c1ccccc1)C1C(=O)N2C(=S)N(c3ccccc3)C(=O)C2C1c1ccc(Cl)cc1 (stereo not given)
- growth (HCT-15 colon): 105%
- growth (HT29 colon): 111%
- growth (SNB-75 CNS): 96.5%
- growth (SNB-19 CNS): 93.8%
- growth (PC-3 prostate): 86.7%
- growth (SK-MEL-5 melanoma): 91.6%
- growth (UACC-62 melanoma): 88%
- growth (LOX IMVI melanoma): 90.2%
- growth (SK-MEL-28 melanoma): 93.8%

SMILES: N#CC1=C(N)Oc2c(sc3c(Br)cccc23)C1c1ccc(F)cc1 (stereo not given)
- growth (HCT-15 colon): 10.3%
- growth (HT29 colon): 1.78% (active)
- growth (SNB-75 CNS): 34.3%
- growth (SNB-19 CNS): 47.8%
- growth (PC-3 prostate): 23.6%
- growth (SK-MEL-5 melanoma): 23.6%
- growth (UACC-62 melanoma): 26.4%
- growth (LOX IMVI melanoma): 27.4%
- growth (SK-MEL-28 melanoma): 57.6%

SMILES: Cc1ccc(Cc2cnc(NC(=O)c3cc(Br)cs3)s2)cc1
- growth (HCT-15 colon): 24.4%
- growth (HT29 colon): 16.3%
- growth (SNB-75 CNS): 64.5%
- growth (SNB-19 CNS): 54%
- growth (PC-3 prostate): 46.4%
- growth (SK-MEL-5 melanoma): 46%
- growth (UACC-62 melanoma): 44.7%
- growth (LOX IMVI melanoma): 54.6%
- growth (SK-MEL-28 melanoma): 61.7%

SMILES: COc1ccc(/C=C2\COc3ccc(O)cc3C2=O)c(OC)c1OC
- growth (HCT-15 colon): 48.8%
- growth (HT29 colon): 68.5%
- growth (SNB-75 CNS): 83%
- growth (SNB-19 CNS): 80.6%
- growth (PC-3 prostate): 77.1%
- growth (SK-MEL-5 melanoma): 89.9%
- growth (UACC-62 melanoma): 78.7%
- growth (LOX IMVI melanoma): 44.3%
- growth (SK-MEL-28 melanoma): 99.2%

SMILES: C=C1CC[C@@H]2[C@](C)(COC(C)=O)[C@H](OC(C)=O)CC[C@@]2(C)[C@@H]1CC(Sc1ccccc1)C1=CCOC1=O (stereo not given in full)
- growth (HCT-15 colon): -38.4% (active)
- growth (HT29 colon): -39.3% (active)
- growth (SNB-75 CNS): 87%
- growth (SNB-19 CNS): 51.8%
- growth (PC-3 prostate): 36.4%
- growth (SK-MEL-5 melanoma): 13.5%
- growth (UACC-62 melanoma): -1.75% (active)
- growth (LOX IMVI melanoma): -83.9% (active)
- growth (SK-MEL-28 melanoma): 6.34% (active)

SMILES: COC(=O)CCC(=O)C(=O)OC
- growth (HCT-15 colon): 16.6% [10 mM]
- growth (HT29 colon): -9.41% [10 mM] (active)
- growth (SNB-75 CNS): 19% [10 mM]
- growth (SNB-19 CNS): 12.6% [10 mM]
- growth (PC-3 prostate): -5.82% [10 mM] (active)
- growth (SK-MEL-5 melanoma): 64% [10 mM]
- growth (UACC-62 melanoma): -52.8% [10 mM] (active)
- growth (LOX IMVI melanoma): -19.9% [10 mM] (active)
- growth (SK-MEL-28 melanoma): -1.85% [10 mM] (active)

Reference: PubChem BioAssay (NCI)
